The text below walks through data of PubChem BioAssay (EPA / NIEHS).

The structures appear in SMILES notation. The source made the active and inactive calls. The calls were made as follows: active = hit-call score of the fitted dose curve at least 0.9, where 1 is the maximum; inactive = score below 0.9.

Read-out in test [1]: Vascular endothelial growth factor receptor 2 (Homo sapiens) (UniProt P35968)
Description: BSK_4H_VEGFRII: BioMAP Diversity Plus: 4H Assay for Vascular endothelial growth factor receptor 2 (VEGFR2) Biomarker Activity (AID 2283031). The note with it: primary human endothelial cells (HUVEC); actives raise or lower the signal. The procedure, abridged: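 Primary human umbilical vein endothelial cells in the BioMAP 4H system were dosed with test chemical, and 24 h later VEGFRII was measured by ELISA. Activity was fitted bidirectionally against DMSO as negative control and baseline.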

Read-out in test [2]: Human Leukocyte Antigen - DR isotype (HLADR), HLA-DRA (gene 3122)
Briefly: BSK_BE3C_HLADR: BioMAP Diversity Plus: BE3C Assay for Human Leukocyte Antigen - DR isotype (HLADR) Biomarker Activity (AID 2283032). The note with it: primary human bronchial epithelial cells; actives raise or lower the signal. The procedure, abridged: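 Human primary bronchial epithelial cells (BE3C system) exposed to compound for 24 hours; cell-surface HLA-DR measured by ELISA, fitted bidirectionally relative to DMSO. Total protein by SRB in parallel cultures tracked cytotoxicity.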

Read-out in test [3]: Vascular cell adhesion molecule 1 (VCAM1), VCAM1 (gene 7412)
Briefly: BSK_4H_VCAM1: BioMAP Diversity Plus: 4H Assay for Vascular cell adhesion molecule 1 (VCAM1) Biomarker Activity (AID 2283033). The conditions noted are these: primary human endothelial cells (HUVEC); actives raise or lower the signal. A digest of the protocol:
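Primary human umbilical vein endothelial cells, 4H stimulation system, treated for 24 h; cell-surface VCAM-1 quantified by ELISA. Bidirectional fitting against DMSO; cytotoxicity tracked by SRB total-protein staining in parallel cultures.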

Read-out in test [4]: Interferon-gamma inducible Protein 10 (IP10), CXCL10 (gene 3627)
Description: BSK_BE3C_IP10: BioMAP Diversity Plus: BE3C Assay for Interferon-gamma inducible Protein 10 (IP10) Biomarker Activity (AID 2283034). The note with it: primary human bronchial epithelial cells; actives raise or lower the signal. A digest of the protocol:
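Primary human bronchial epithelial cells, with IP-10 measured by ELISA 24 hours after chemical dosing. Bidirectional fit against DMSO; cytotoxicity checked by SRB total protein staining in parallel cultures.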

Read-out in test [5]: Monokine induced gamma interferon (MIG), CXCL9 (gene 4283)
Description: BSK_BE3C_MIG: BioMAP Diversity Plus: BE3C Assay for Monokine induced gamma interferon (MIG) Biomarker Activity (AID 2283035).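 Also: MIG protein measured by ELISA in BE3C cultures after 24 h of dosing.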 The note with it: primary human bronchial epithelial cells; actives raise or lower the signal. The procedure, abridged:
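Primary human bronchial epithelial cells treated for 24 h; MIG levels measured by ELISA, fitted bidirectionally versus DMSO. Parallel SRB total-protein staining assessed cytotoxicity.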

Read-out in test [6]: Transforming growth factor beta 1 (TGFb1), TGFB1 (gene 7040)
Description: BSK_BE3C_TGFb1: BioMAP Diversity Plus: BE3C Assay for Transforming growth factor beta 1 (TGFb1) Biomarker Activity (AID 2283036). The note with it: primary human bronchial epithelial cells; actives raise or lower the signal. A digest of the protocol:
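Primary human bronchial epithelial cells dosed with chemical; TGF-b1 measured by ELISA 24 h after dosing. Bidirectional curve fitting against DMSO negative control; SRB total-protein staining in parallel cultures gauged cytotoxicity.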

Read-out in test [7]: Plasminogen activator inhibitor-1 (PAI1), SERPINE1 (gene 5054)
Briefly: BSK_BE3C_PAI1: BioMAP Diversity Plus: BE3C Assay for Plasminogen activator inhibitor-1 (PAI1) Biomarker Activity (AID 2283037). The note with it: primary human bronchial epithelial cells; actives raise or lower the signal. A digest of the protocol: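 Primary human bronchial epithelial cells (BE3C system) exposed 24 h; PAI-1 quantified by ELISA. Parallel sulforhodamine B staining of total protein flags cytotoxicity. Bidirectional fit versus DMSO.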

Read-out in test [8]: urokinase plasminogen activator (uPA), PLAU (gene 5328)
Briefly: BSK_BE3C_uPA: BioMAP Diversity Plus: BE3C Assay for urokinase plasminogen activator (uPA) Biomarker Activity (AID 2283038).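 Also: uPA protein level quantified by ELISA in cell cultures; uPA read one day after compound addition.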 The note with it: primary human bronchial epithelial cells; actives raise or lower the signal. A digest of the protocol:
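Human primary bronchial epithelial cells were exposed to chemical for 24 h, then uPA levels were measured by ELISA. Responses were fitted bidirectionally against DMSO as negative control and baseline. Parallel SRB staining of total protein gauged overt cytotoxicity.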

Read-out in test [9]: Urokinase-type plasminogen activator receptor (uPAR), PLAUR (gene 5329)
Briefly: BSK_BE3C_uPAR: BioMAP Diversity Plus: BE3C Assay for Urokinase-type plasminogen activator receptor (uPAR) Biomarker Activity (AID 2283039).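 Also: cells exposed to compound for one day before measurement.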 The conditions noted are these: primary human bronchial epithelial cells; actives raise or lower the signal. A digest of the protocol:
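Primary human bronchial epithelial cells dosed for 24 h; uPAR quantified by ELISA with bidirectional fitting against DMSO. Overt cytotoxicity assessed in parallel cultures by SRB total-protein staining (0.1% SRB, 560 nm).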

Read-out in test [10]: Interleukin-6 (IL6), IL6 (gene 3569)
Briefly: BSK_CASM3C_IL6: BioMAP Diversity Plus: CASM3C Assay for Interleukin-6 (IL6) Biomarker Activity for (AID 2283040). The conditions noted are these: primary human coronary artery smooth muscle cells; actives raise or lower the signal.

Read-out in test [11]: Tissue plasminogen activator (tPA), PLAT (gene 5327)
Briefly: BSK_BE3C_tPA: BioMAP Diversity Plus: BE3C Assay for Tissue plasminogen activator (tPA) Biomarker Activity (AID 2283041).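 Also: tPA level quantified by ELISA one day after compound addition.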 The note with it: primary human bronchial epithelial cells; actives raise or lower the signal. A digest of the protocol: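 Primary human bronchial epithelial cells in the BE3C system, exposed to compound for 24 h. tPA was quantified by ELISA; DMSO served as baseline, with gain or loss of signal fitted. Cytotoxicity checked in parallel cultures by SRB total-protein staining.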

Read-out in test [12]: Interleukin-8 (IL8), CXCL8 (gene 3576)
Description: BSK_CASM3C_IL8: BioMAP Diversity Plus: CASM3C Assay for Interleukin-8 (IL8) Biomarker Activity (AID 2283042).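 Also: IL-8 protein level quantified by ELISA.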 The note with it: primary human coronary artery smooth muscle cells; actives raise or lower the signal.

Read-out in test [13]: Human Leukocyte Antigen - DR isotype (HLADR), HLA-DRA (gene 3122)
Description: BSK_CASM3C_HLADR: BioMAP Diversity Plus: CASM3C Assay for Human Leukocyte Antigen - DR isotype (HLADR) Biomarker Activity (AID 2283043).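 Also: cell-surface HLA-DR protein level quantified by ELISA.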 The note with it: primary human coronary artery smooth muscle cells; actives raise or lower the signal.

Read-out in test [14]: Macrophage colony-stimulating factor (MCSF), CSF1 (gene 1435)
Briefly: BSK_CASM3C_MCSF: BioMAP Diversity Plus: CASM3C Assay for Macrophage colony-stimulating factor (MCSF) Biomarker Activity (AID 2283044).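 Also: M-CSF protein amount quantified by ELISA after 24 h exposure.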 The note with it: primary human coronary artery smooth muscle cells; actives raise or lower the signal.

Read-out in test [15]: Low-density lipoprotein receptor (LDLR), LDLR (gene 3949)
Description: BSK_CASM3C_LDLR: BioMAP Diversity Plus: CASM3C Assay for Low-density lipoprotein receptor (LDLR) Biomarker Activity (AID 2283045).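 Also: LDLR protein level on the cell surface quantified by ELISA.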 The conditions noted are these: primary human coronary artery smooth muscle cells; actives raise or lower the signal.

Read-out in test [16]: Monocyte Chemoattractant Protein-1 (MCP1), CCL2 (gene 6347)
Briefly: BSK_CASM3C_MCP1: BioMAP Diversity Plus: CASM3C Assay for Monocyte Chemoattractant Protein-1 (MCP1) Biomarker Activity (AID 2283046).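 Also: MCP-1 level quantified by ELISA 24 h after dosing.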 The conditions noted are these: primary human coronary artery smooth muscle cells; actives raise or lower the signal.

Test [17] in a line: BSK_CASM3C_Proliferation: Cell Proliferation Assessment in the BioMAP Diversity Plus: CASM3C Assay (AID 2283047).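 Also: sulforhodamine B total protein stain as relative cell number at 560 nm; sub-confluent cells exposed 48 h before staining; fitted both ways against DMSO so gain or loss of cell number.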 The conditions noted are these: primary human coronary artery smooth muscle cells.
Read-out in test [18]: Monokine induced gamma interferon (MIG), CXCL9 (gene 4283)
Description: BSK_CASM3C_MIG: BioMAP Diversity Plus: CASM3C Assay for Monokine induced gamma interferon (MIG) Biomarker Activity (AID 2283048). The conditions noted are these: primary human coronary artery smooth muscle cells; actives raise or lower the signal.

Read-out in test [19]: serum amyloid A (SAA), SAA1 (gene 6288)
Description: BSK_CASM3C_SAA: BioMAP Diversity Plus: CASM3C Assay for serum amyloid A (SAA) Biomarker Activity (AID 2283049).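 Also: SAA protein level quantified by ELISA.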 The conditions noted are these: primary human coronary artery smooth muscle cells; actives raise or lower the signal.

The nature of test [20]: BSK_CASM3C_SRB: Viability Assessment in the BioMAP Diversity Plus: CASM3C Assay (AID 2283050). The conditions noted are these: primary human coronary artery smooth muscle cells.

By AC50 is commonly meant the midpoint of the concentration-response curve, whichever way the signal moves.

With `Cc1[nH]c(=O)n(C(C)(C)C)c(=O)c1Cl`, the outcome in [1], in test [2], in [3], in test [4], in [5] and in test [6] was inactive. The result in [7], in [8], in [9], in [10], in [11] and in [12] was inactive. Besides, the result in [13], in [14], in test [15], in test [16], in test [17] and in [18] was inactive. Also, the outcome in test [19] and in test [20] was inactive.

For the compound `CCc1ccc(C(=O)NN(C(=O)c2cc(C)cc(C)c2)C(C)(C)C)cc1`, the result in test [1], in test [2], in [3], in test [4], in test [5] and in [6] was inactive. Moreover, the outcome in test [7], in test [8], in test [9], in test [10], in [11] and in [12] was inactive. Moreover, the outcome in [13], in [14], in test [15], in test [16], in test [18] and in [19] was inactive. Also, the outcome in test [20] was inactive. In addition, the AC50 in test [17] is 22.9 µM (active).

For `OCCOc1ccccc1`, the outcome in test [1], in [2], in [3], in test [4], in test [5] and in test [6] was inactive. For the same compound, the outcome in test [7], in test [8], in test [9], in test [10], in test [11] and in [12] was inactive. Also, the result in test [13], in [14], in [15], in test [16], in test [17] and in [18] was inactive. Besides, the result in test [20] was inactive. Moreover, in [19], the AC50 was 20 µM (active).

As to `COC(=O)c1ccccc1S(=O)(=O)NC(=O)N(C)c1nc(C)nc(OC)n1`, the result in test [1], in test [2], in test [3], in test [4], in test [5] and in test [7] was inactive. The result in [8], in [9], in [10], in test [11], in test [12] and in test [13] was inactive. In addition, the result in test [14], in [15], in test [16], in test [17], in test [18] and in [19] was inactive. Further, in test [20], the result was inactive. Also, the AC50 in test [6] was 0.148 µM (active).
